12-LOX inh: inhibitors of human 12S-lipoxygenase ALOX12 | purified 12hLO, xylenol orange hydroperoxide absorbance | Potency, µM (series often up to 108 µM), inactives show top-dose activity change, negative = inhibition, usual class: inhibitors | 580,000 compounds, 1.1% hits | AID 1671190; also: % is scaled to controls: 0 for no effect and ±100 for the full control effect
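Hydroperoxide product was detected by ferrous iron/xylenol orange as the 573 to 405 nm absorbance ratio. Arachidonic acid at 40 uM (final) was turned over for 30 min at room temperature by 150 nM human 12hLO, pH 7.0 Hepes buffer, after 15 min compound preincubation.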
PLK1 PBD block: blocks phosphopeptide binding to human PLK1 polo-box domain | 360,000 compounds, 2.8% hits | Plk1 PBD binding of FITC phosphopeptide, fluorescence polarization | Potency, µM, for the others: max response, negative = inhibition, actives largely listed as inhibitors | P53350; also: series mostly up to about 57 µM; % is scaled to controls: 0 for no effect and ±100 for the full control effect; nearly all actives have a fitted effect of over 65% in size
BAZ2B inh: blocks human BAZ2B; Q9UIF8; AlphaScreen BAZ2B-H3K14Ac peptide displacement; Potency, µM (highest dose often 114 µM), without a hit: top-dose activity change, negative = inhibition, most hits filed as inhibitors; 360,000 compounds, 4.4% hits; also: % is scaled to controls: 0 for no effect and ±100 for the full control effect; nearly all actives have a fitted effect of over 60% in size
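BAZ2B 50 nM plus b-H3(5-23)K14Ac 50 nM, PBS pH 7.4/0.01% Tween-20, 30 min RT; compound added (max 110 uM), 30 min RT; streptavidin donor/Ni-chelate acceptor beads 10 ug/mL final, 20 min dark; AlphaScreen read.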
HP1b binding inh: HP1-beta chromodomain-methylated histone interaction inhibition; 390,000 compounds, 0.56% hits; Potency, µM (highest dose often 114 µM), for inactives: top-dose activity change, negative = inhibition, usual class: inhibitors; AlphaScreen HP1-beta / biotin-H3K9me3 peptide binding; P83916; also: nearly all actives have a fitted effect of over 70% in size
Target sequence (P83916 whole entry, looked up): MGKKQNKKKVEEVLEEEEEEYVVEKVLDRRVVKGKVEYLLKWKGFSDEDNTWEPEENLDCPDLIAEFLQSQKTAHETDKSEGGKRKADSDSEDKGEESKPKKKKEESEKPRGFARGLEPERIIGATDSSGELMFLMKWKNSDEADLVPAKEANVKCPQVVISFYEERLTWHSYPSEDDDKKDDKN
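Compound inhibition of the preformed complex between 50 nM HP1-beta and 50 nM biotinylated H3K9me3 peptide was read by AlphaScreen. Buffer was PBS pH 7.4 with 0.01% Tween-20. Incubations ran 30 min at room temperature, with 10 ug/mL donor/acceptor beads.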
JMJD2A Tudor: inhibitors of human JMJD2A Tudor domain. O75164. AlphaScreen JMJD2A-Tudor / H3K4me3 peptide binding. Potency, µM (doses to about 114 µM), without a hit: at the top dose activity change, negative = inhibition, most hits filed as inhibitors. 390,000 compounds, 4.4% hits; also: % is scaled to controls: 0 for no effect and ±100 for the full control effect; nearly all actives have a fitted effect of over 50% in size
G9a block: G9a (human) methyltransferase inhibition. G9a H3K9 monomethylation, AlphaScreen, 2 h. 350,000 compounds, 8.8% hits. AID 504332. Potency, µM (doses to about 102 µM), inactives show top-dose activity, negative = inhibition, usual class: inhibitors; also: % is scaled to controls: 0 for no effect and ±100 for the full control effect; nearly all actives have a fitted effect of over 75% in size
Target sequence (Q96KQ7 913-1193 limits assumed): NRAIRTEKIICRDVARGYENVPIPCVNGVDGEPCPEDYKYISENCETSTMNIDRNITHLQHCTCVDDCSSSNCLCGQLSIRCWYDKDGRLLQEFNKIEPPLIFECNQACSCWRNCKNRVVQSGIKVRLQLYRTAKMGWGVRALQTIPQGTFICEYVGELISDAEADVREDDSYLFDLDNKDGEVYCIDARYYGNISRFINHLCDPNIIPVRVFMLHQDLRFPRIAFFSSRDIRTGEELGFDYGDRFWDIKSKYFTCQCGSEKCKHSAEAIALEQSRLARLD
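Chemiluminescent proximity detection of H3K9 monomethylation, read after 10 min bead incubation in the dark. Reaction: 20 nM G9a, 500 nM biotin-H3K9 peptide, 20 uM SAM cofactor, 2 h, room temperature, following 15 min enzyme-compound preincubation.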
* marks the source's active call; other numbers are inactive results; u = inconclusive; x = not tested or not shown; [ ] = dose if it differs, or a comment. Sampled rows, rich in hits. Any-hit rate of the full collection: about 9%. Calls follow the shape of the dose curve; as a rule, active = well fitted curve in the direction sought with a large enough effect; inconclusive = small, poorly fitted or top-dose-only effect, or another doubt; inactive = no such curve, though single readings can be large; an effect the other way counts as inactive or inconclusive. Potency is read from the fitted curve at half-maximal effect.

SMILES | 12-LOX inh | PLK1 PBD block | BAZ2B inh | HP1b binding inh | JMJD2A Tudor | G9a block
NC(=S)c1ccc[n+]([O-])c1 | u | 19µM* | x | u | 1.1µM* | x
C=CCn1c(SCc2n[nH]c(=S)n2-c2ccccc2)nnc1-c1ccccc1 | u | 2% | -13% | 37% | 11µM* | 11µM*
CCOC(=O)N1CCN(S(=O)(=O)c2ccc(C(=O)N(CCCN(C)C)c3nc4ccc(CC)cc4s3)cc2)CC1 | 0% | -10% | -36% | 8% | u | u
CCc1ccc2c(CN(CC)Cc3nc4ccccc4c(=O)[nH]3)cc(=O)oc2c1 | u | u | 11% | -17% | -14%[11.4 µM] | 3.5µM*
COc1ccc2c(c1)c(/C=N/Nc1nc3ccccc3[nH]1)c(C)n2C | -29% | 4% | 28µM* | -11% | u | x
COc1cccc(NC(=O)Cn2c3ccc(OC)cc3c3nc4n(c(=O)c32)CCS4)c1 | -28% | -5% | -12% | 30% | -9% | x
CCOC(=O)c1nnn(-c2nonc2NC(C)=O)c1C | 0% | 2% | 2% | 20% | -3% | 21%[12.7 µM]
COc1cc(OC)cc(C(=O)N2CCC3(C2)NC(=O)N(Cc2ccc(Cl)cc2)C3=O)c1 (configuration not stated) | -23% | x | x | x | x | x
O=C(N/N=C/c1ccc(O)cc1)c1ccncc1 | 12% | 5% | -11% | 24% | 17% | 6%[2.33 µM]
Cc1ccccc1Nc1c(-c2ccncc2)nc2ccc(Cl)cn12 | -24% | 2% | -22% | 53% | -4% | -3%
CCOC(=O)C1=CN(Cc2cccc(F)c2)S(=O)(=O)N(C)C1c1ccc(C(F)(F)F)cc1 (configuration not stated) | -17% | -5% | x | 84% | 0% | x
CN(C)CCCN(Cc1cc2cc3c(cc2[nH]c1=O)OCO3)C(=S)NCc1ccco1 | 6% | -5% | -18% | 12% | -16% | -7%
CCCCNC(=O)C1c2ccccc2Oc2ccccc21 | 1% | -4% | -21% | 13% | -17% | u
Cc1ccc(S(=O)(=O)c2cn(CC(=O)Nc3cccc(Cl)c3)c3ccccc3c2=O)cc1 | u | x | -14% | 18% | -22% | -37%[59 µM]
COc1cc(/C=N/NC(=O)c2cncc(Br)c2)ccc1OC(=O)c1ccc2c(c1)OCO2 | x | x | -28%[57.1 µM] | x | x | 54%
CCCCCCCOc1ccc(C2(C)NC(=O)NC2=O)cc1 (configuration not stated) | u | -7% | 5% | 35% | -13% | 8%
c1nc(N2CCNCC2)c2cc(-c3ccc4c(c3)OCO4)ccc2n1 | -19% | x | x | x | x | x
O=C(c1nnc(COc2ccc(OC(F)(F)F)cc2)n1-c1ccccc1)N1CCC[C@@H]1C(c1ccccc1)c1ccccc1 | 56% | x | x | x | x | x
Cc1cccc(OCCSc2nc3ccccc3n2CC(=O)N2CCOCC2)c1C | -16% | x | u | -13% | -26% | 10µM*
CCCn1cc([C@@H]2C[C@H]3CN(Cc4cccc(Cl)c4)C(=O)[C@]34CCCN24)c(C)n1 | -17% | -1% | -13% | 13% | -17% | 15%
COc1ccc(C(=O)Nc2ccc(C(=O)N3CCCCC3)cc2)cc1OC | 9% | 3% | 4% | 17% | 4% | 23%
COc1ccc(-c2nc3ccccc3o2)cc1NC(=O)c1ccccc1Cl | -5% | x | x | x | x | x
Cc1ccc(-c2csc3nnc(SCC(=O)N4CCN(Cc5ccccc5)CC4)n23)cc1 | 5% | -14% | -39% | 1% | -31% | 25µM*
N#Cc1nc(-c2cccc3ccccc23)oc1N1CCCCC1 | 489% | -1% | -4% | 1% | -5% | -36%[59 µM]
O=C(CCS(=O)(=O)c1ccc(Br)cc1)Nc1cc(F)ccc1F | -26% | u | 45µM* | 32µM* | -19%[57.1 µM] | 50µM*
SMILES | 12-LOX inh | PLK1 PBD block | BAZ2B inh | HP1b binding inh | JMJD2A Tudor | G9a block
Cc1cccc(OCCCCCNCCO)c1 | 18% | -2% | 6% | 37% | -20% | -13%[59 µM]
CCOC(=O)c1ccc(N2C(=O)c3n[nH]c(-c4ccco4)c3C2c2ccc(F)cc2)cc1 (configuration not stated) | u | x | x | -14% | u | 11µM*
CNC(=S)Nc1ccc2nc(C)c(C)nc2c1 | -26% | -8% | u | 38% | 2% | u
O=C1CCC(CCc2nc3ccccc3[nH]2)(c2ccccc2)C(=O)N1 (configuration not stated) | -10% | 2% | x | 33% | -8% | x
Cc1cccc(OCC2(CNC(=O)c3cc(C)nn3C)C[C@@H](O)[C@@H](O)C2)n1 (some centres not stated) | 25µM* | x | x | x | x | x
CC1CCN(C(=O)c2ccc(-c3ccccc3Cl)o2)CC1 | -5% | -8% | u | u | 113% | 40µM*
COc1cc(C(c2c(C)[nH][nH]c2=O)c2c(C)[nH][nH]c2=O)ccc1OS(=O)(=O)c1ccc(C)cc1 | 6% | u | -26% | 21% | -29% | 2.8µM*
CCOC(=O)/C(C#N)=C1/SC(CCO)C(=O)N1c1ccccc1 (configuration not stated) | 6% | -1% | -4% | 33% | -5% | 4%[59 µM]
CCCCN1CN(S(=O)(=O)c2ccc(OC)cc2)c2nc3ccccc3nc21 | -8% | -7% | u | 38% | -20% | 35µM*
COc1ccc(CN(C)S(=O)(=O)c2nnc(NC(=O)c3ccc(C)cc3)s2)cc1OC | 0% | -6% | -16% | 43% | -10% | 0%[59 µM]
CN(C)CCCSc1nc2ccccc2s1 | -26% | u | u | u | -33% | 14µM*
CN(C)C1C(=O)C(C(N)=O)=C(O)[C@@]2(O)C(=O)C3=C(O)c4c(O)ccc(Cl)c4C(O)[C@H]3C[C@@H]12 (some centres not stated) | x | x | x | x | x | -28%[2.33 µM]
Cc1ccc(/C=N/n2c(-c3ccncc3)n[nH]c2=S)cc1 | u | -21% | -32% | 7% | 2.2µM* | 1.4µM*
Cc1ccc(OCCSc2nc3ccccc3n2CC(=O)N2CCCCC2)cc1C | -1% | x | -35% | -1% | -33% | 13µM*
COc1ccc(-c2csc(N(CCCN(C)C)C(=O)c3ccccc3F)n2)cc1 | -17% | 1% | u | -8% | u | u
CN(C)C(=O)CSc1cccc2cccnc12 | -28% | 12µM* | 9% | 11% | -7% | u
COc1ccc(S(=O)(=O)N2CCN(Cc3c[nH]c4ccccc34)CC2)cc1 | u | -7% | -37% | 3% | -33% | -17%
O=C(/C=C/c1c(F)cccc1Cl)N1CCc2ccccc2C1 | 5.6µM* | -8% | 20% | 50% | 31% | -8%[0.501 µM]
